The results in this text go back to the supplement of paper PMC6992640.

Counter-ions that a name gives are not always drawn.

The subject of this experiment is UCD52 (cells of a triple-negative basal-like breast cancer xenograft). The experiment in a line: cell viability of combination (% of vehicle); higher = less cytotoxic. To be noted: 1 µM; 72 h; partner dose: 10 nM. Here is the method: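 PDX cells were treated for 72 h with each drug at 1 µM plus afatinib (10 nM; 1 µM for WHIM30). Luciferase viability is expressed as percent of vehicle.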
Turning to `CCCCc1oc2ccc(NS(C)(=O)=O)cc2c1C(=O)c1ccc(OCCCN(CCCC)CCCC)cc1` [Dronedarone] + CN(C)C/C=C/C(=O)Nc1cc2c(Nc3ccc(F)c(Cl)c3)ncnc2cc1O[C@H]1CCOC1 [Afatinib], the “cell viability of combination” value is 57.7.

For the molecule `COc1ccc2c(O[C@H]3CC4C(=O)N(C)CCCC/C=C\[C@H]5C[C@@]5(C(=O)NS(=O)(=O)C5CC5)NC(=O)[C@@H]4C3)cc(-c3nc(C(C)C)cs3)nc2c1C` (some centres not stated) [Simeprevir] + CN(C)C/C=C/C(=O)Nc1cc2c(Nc3ccc(F)c(Cl)c3)ncnc2cc1O[C@H]1CCOC1 [Afatinib], the “cell viability of combination” value was 64.5.

With `Clc1ccc(C(Cn2ccnc2)OCc2ccc(Sc3ccccc3)cc2)c(Cl)c1.O=[N+]([O-])O` (configuration not stated) [Fenticonazole Nitrate] + CN(C)C/C=C/C(=O)Nc1cc2c(Nc3ccc(F)c(Cl)c3)ncnc2cc1O[C@H]1CCOC1 [Afatinib], the “cell viability of combination” value came out at 59.9.

Take `C#Cc1cccc(Nc2ncnc3cc(OCCOC)c(OCCOC)cc23)c1` [Erlotinib] + CN(C)C/C=C/C(=O)Nc1cc2c(Nc3ccc(F)c(Cl)c3)ncnc2cc1O[C@H]1CCOC1 [Afatinib]: the “cell viability of combination” value was 55.

For the molecule `CO[C@H]1/C=C/O[C@@]2(C)Oc3c(C)c(O)c4c(O)c(c(/C=N/N5CCN(C6CCCC6)CC5)c(O)c4c3C2=O)NC(=O)/C(C)=C\C=C\[C@H](C)[C@H](O)[C@@H](C)[C@@H](O)[C@@H](C)[C@H](OC(C)=O)[C@@H]1C` [Rifapentine] + CN(C)C/C=C/C(=O)Nc1cc2c(Nc3ccc(F)c(Cl)c3)ncnc2cc1O[C@H]1CCOC1 [Afatinib], the “cell viability of combination” value was determined as 72.2.

As for `COc1ccc(CN2CCN(C(c3ccc(F)cc3)c3ccc(F)cc3)CC2)c(OC)c1OC.Cl.Cl` [Lomerizine HCl] + CN(C)C/C=C/C(=O)Nc1cc2c(Nc3ccc(F)c(Cl)c3)ncnc2cc1O[C@H]1CCOC1 [Afatinib], the “cell viability of combination” value was 68.9.

With `COC(=O)c1ccc2c(c1)NC(=O)C2=C(Nc1ccc(N(C)C(=O)CN2CCN(C)CC2)cc1)c1ccccc1` [Nintedanib (BIBF 1120)] + CN(C)C/C=C/C(=O)Nc1cc2c(Nc3ccc(F)c(Cl)c3)ncnc2cc1O[C@H]1CCOC1 [Afatinib], the “cell viability of combination” value turned out to be 19.6.

For `COc1cc(Nc2ncc(F)c(Nc3ccc4c(n3)N(COP(=O)(O)O)C(=O)C(C)(C)O4)n2)cc(OC)c1OC` [Fostamatinib (R788)] + CN(C)C/C=C/C(=O)Nc1cc2c(Nc3ccc(F)c(Cl)c3)ncnc2cc1O[C@H]1CCOC1 [Afatinib], the “cell viability of combination” value worked out at 74.9.

Take `CCCCCCCCc1ccc(CCC(N)(CO)CO)cc1.Cl` [Fingolimod (FTY720)] + CN(C)C/C=C/C(=O)Nc1cc2c(Nc3ccc(F)c(Cl)c3)ncnc2cc1O[C@H]1CCOC1 [Afatinib]: the “cell viability of combination” value came out at 69.9.

For `COc1cc2c(Oc3ccc4[nH]c(C)cc4c3F)ncnc2cc1OCCCN1CCCC1` [Cediranib (AZD217)] + CN(C)C/C=C/C(=O)Nc1cc2c(Nc3ccc(F)c(Cl)c3)ncnc2cc1O[C@H]1CCOC1 [Afatinib], the “cell viability of combination” value amounted to 24.5.

On to `CC[C@@]1(O)C(=O)OCc2c1cc1n(c2=O)Cc2cc3c(CN(C)C)c(O)ccc3nc2-1.Cl` [Topotecan HCl] + CN(C)C/C=C/C(=O)Nc1cc2c(Nc3ccc(F)c(Cl)c3)ncnc2cc1O[C@H]1CCOC1 [Afatinib], for which the “cell viability of combination” value is 66.5.

As for `Cc1nc(NC(=O)N2CCCC2C(N)=O)sc1-c1ccnc(C(C)(C)C(F)(F)F)c1` (configuration not stated) + CN(C)C/C=C/C(=O)Nc1cc2c(Nc3ccc(F)c(Cl)c3)ncnc2cc1O[C@H]1CCOC1 [Afatinib], the “cell viability of combination” value stood at 43.4.

On to `CC(C)C[C@H](NC(=O)[C@H](Cc1ccccc1)NC(=O)c1cnccn1)B(O)O` [Bortezomib] + CN(C)C/C=C/C(=O)Nc1cc2c(Nc3ccc(F)c(Cl)c3)ncnc2cc1O[C@H]1CCOC1 [Afatinib], for which the “cell viability of combination” value worked out at 15.1.

On to `CNC1CCC(c2ccc(Cl)c(Cl)c2)c2ccccc21.Cl` (configuration not stated) [Sertraline HCl] + CN(C)C/C=C/C(=O)Nc1cc2c(Nc3ccc(F)c(Cl)c3)ncnc2cc1O[C@H]1CCOC1 [Afatinib], for which the “cell viability of combination” value was 56.4.

For the molecule `CC(C)C(=O)OCC(=O)[C@@]12O[C@H](C3CCCCC3)O[C@@H]1C[C@H]1[C@@H]3CCC4=CC(=O)C=C[C@]4(C)[C@H]3[C@@H](O)C[C@@]12C` [Ciclesonide] + CN(C)C/C=C/C(=O)Nc1cc2c(Nc3ccc(F)c(Cl)c3)ncnc2cc1O[C@H]1CCOC1 [Afatinib], the “cell viability of combination” value was determined as 99.5.

On to `COC(=O)C1=C(C)NC(C)=C(C(=O)OCCN(C)Cc2ccccc2)C1c1cccc([N+](=O)[O-])c1.Cl` (configuration not stated) [Nicardipine HCl] + CN(C)C/C=C/C(=O)Nc1cc2c(Nc3ccc(F)c(Cl)c3)ncnc2cc1O[C@H]1CCOC1 [Afatinib], for which the “cell viability of combination” value turned out to be 69.6.

Take `COc1cc2c(Oc3ccc(NC(=O)C4(C(=O)Nc5ccc(F)cc5)CC4)cc3F)ccnc2cc1OCCCN1CCOCC1` + CN(C)C/C=C/C(=O)Nc1cc2c(Nc3ccc(F)c(Cl)c3)ncnc2cc1O[C@H]1CCOC1 [Afatinib]: the “cell viability of combination” value was 28.5.

Regarding `CCN1CCN(Cc2ccc(Nc3ncc(F)c(-c4cc(F)c5nc(C)n(C(C)C)c5c4)n3)nc2)CC1.CS(=O)(=O)O` + CN(C)C/C=C/C(=O)Nc1cc2c(Nc3ccc(F)c(Cl)c3)ncnc2cc1O[C@H]1CCOC1 [Afatinib], the “cell viability of combination” value was 40.5.

As for `CC(=O)C1(O)Cc2c(O)c3c(c(O)c2C(OC2CC(N)C(O)C(C)O2)C1)C(=O)c1ccccc1C3=O.Cl` (configuration not stated) [Idarubicin HCl] + CN(C)C/C=C/C(=O)Nc1cc2c(Nc3ccc(F)c(Cl)c3)ncnc2cc1O[C@H]1CCOC1 [Afatinib], the “cell viability of combination” value came out at 24.3.

As to `COc1cc2c(Nc3ccc(Br)cc3F)ncnc2cc1OCC1CCN(C)CC1` [Vandetanib (ZD6474)] + CN(C)C/C=C/C(=O)Nc1cc2c(Nc3ccc(F)c(Cl)c3)ncnc2cc1O[C@H]1CCOC1 [Afatinib], the “cell viability of combination” value was found to be 36.2.

Consider `CS(=O)(=O)O.Cc1c(O)cccc1C(=O)NC(CSc1ccccc1)C(O)CN1CC2CCCCC2CC1C(=O)NC(C)(C)C` (configuration not stated) [Nelfinavir Mesylate] + CN(C)C/C=C/C(=O)Nc1cc2c(Nc3ccc(F)c(Cl)c3)ncnc2cc1O[C@H]1CCOC1 [Afatinib], for which the “cell viability of combination” value is 47.9.

Take `COc1cc2nccc(Oc3ccc(NC(=O)Nc4cc(C)on4)c(Cl)c3)c2cc1OC` [Tivozanib (AV-951)] + CN(C)C/C=C/C(=O)Nc1cc2c(Nc3ccc(F)c(Cl)c3)ncnc2cc1O[C@H]1CCOC1 [Afatinib]: the “cell viability of combination” value was 40.2.

Consider `CCCSc1nc(NC2CC2c2ccc(F)c(F)c2)c2nnn(C3CC(OCCO)C(O)C3O)c2n1` (configuration not stated) [Ticagrelor] + CN(C)C/C=C/C(=O)Nc1cc2c(Nc3ccc(F)c(Cl)c3)ncnc2cc1O[C@H]1CCOC1 [Afatinib], for which the “cell viability of combination” value worked out at 72.2.

`COc1nc2ccc(Br)cc2cc1[C@@H](c1ccccc1)[C@@](O)(CCN(C)C)c1cccc2ccccc12` [Bedaquiline fumarate] + CN(C)C/C=C/C(=O)Nc1cc2c(Nc3ccc(F)c(Cl)c3)ncnc2cc1O[C@H]1CCOC1 [Afatinib]: the “cell viability of combination” value amounted to 91.2.

On to `Cc1ccc(C(=O)N(CCCN)C(c2nc3cc(Cl)ccc3c(=O)n2Cc2ccccc2)C(C)C)cc1` (configuration not stated) + CN(C)C/C=C/C(=O)Nc1cc2c(Nc3ccc(F)c(Cl)c3)ncnc2cc1O[C@H]1CCOC1 [Afatinib], for which the “cell viability of combination” value amounted to 36.

As for `CCOc1cc2ncc(C#N)c(Nc3ccc(OCc4ccccn4)c(Cl)c3)c2cc1NC(=O)C=CCN(C)C` [Neratinib (HKI-272)] + CN(C)C/C=C/C(=O)Nc1cc2c(Nc3ccc(F)c(Cl)c3)ncnc2cc1O[C@H]1CCOC1 [Afatinib], the “cell viability of combination” value was 50.9.

On to `COc1ccccc1OCCNCC(O)COc1cccc2[nH]c3ccccc3c12` (configuration not stated) [Carvedilol] + CN(C)C/C=C/C(=O)Nc1cc2c(Nc3ccc(F)c(Cl)c3)ncnc2cc1O[C@H]1CCOC1 [Afatinib], for which the “cell viability of combination” value is 59.2.

Take `Clc1ccc(CSC(Cn2ccnc2)c2ccc(Cl)cc2Cl)cc1.O=[N+]([O-])O` (configuration not stated) [Sulconazole Nitrate] + CN(C)C/C=C/C(=O)Nc1cc2c(Nc3ccc(F)c(Cl)c3)ncnc2cc1O[C@H]1CCOC1 [Afatinib]: the “cell viability of combination” value amounted to 74.1.

Consider `C=C1C(=CC=C2CCCC3(C)C2CCC3C(C)C=CC(C)C(C)C)CC(O)CC1O` (configuration not stated) [Doxercalciferol] + CN(C)C/C=C/C(=O)Nc1cc2c(Nc3ccc(F)c(Cl)c3)ncnc2cc1O[C@H]1CCOC1 [Afatinib], for which the “cell viability of combination” value was 47.6.

As for `CC(=O)c1cc2c(o1)C(=O)c1ccccc1C2=O` [Napabucasin] + CN(C)C/C=C/C(=O)Nc1cc2c(Nc3ccc(F)c(Cl)c3)ncnc2cc1O[C@H]1CCOC1 [Afatinib], the “cell viability of combination” value was determined as 17.4.

Consider `COc1cc(C(=O)O)ccc1NC(=O)C1NC(CC(C)(C)C)C(C#N)(c2ccc(Cl)cc2F)C1c1cccc(Cl)c1F` (configuration not stated) + CN(C)C/C=C/C(=O)Nc1cc2c(Nc3ccc(F)c(Cl)c3)ncnc2cc1O[C@H]1CCOC1 [Afatinib], for which the “cell viability of combination” value stood at 60.4.

Consider `O=C(C=Cn1cnc(-c2cc(C(F)(F)F)cc(C(F)(F)F)c2)n1)NNc1cnccn1` + CN(C)C/C=C/C(=O)Nc1cc2c(Nc3ccc(F)c(Cl)c3)ncnc2cc1O[C@H]1CCOC1 [Afatinib], for which the “cell viability of combination” value worked out at 52.2.
